Data from PubChem BioAssay (NCI).
About 79,000 compounds went through this panel and 15% of them were active in at least one assay; those are over-represented in the sample as a whole. Active and inactive are the calls of the source. Rule as the data show it: active = growth inhibition above about 70%; inactive = the rest.

Columns and labels:
[1] = NCI Yeast Anticancer Drug Screen. Data for the rad50 strain (AID 155);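 also: 0% = growth of vehicle-only cultures of the same strain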; conditions: S. cerevisiae rad50 strain growth inhibition, stronger effect = higher value
Method in brief: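 Yeast carrying a defined DNA repair defect were exposed to test compounds, and growth was compared with vehicle-treated controls to give percent inhibition.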

[2] = NCI Yeast Anticancer Drug Screen. Data for the mec2-1 strain (AID 157); conditions: S. cerevisiae mec2-1 strain, stronger effect = higher value
Method in brief: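 Using mec2-1 yeast: add compound, measure growth, express inhibition versus vehicle-treated cultures.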

[3] = NCI Yeast Anticancer Drug Screen. Data for the sgs1 mgt1 strain (AID 161);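 also: 0% = growth of cultures given vehicle only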; conditions: S. cerevisiae sgs1 mgt1 strain, stronger effect = higher value
Method in brief: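 Growth of a repair-deficient yeast mutant was monitored after compound treatment and expressed as inhibition relative to vehicle-treated cultures.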

[4] = NCI Yeast Anticancer Drug Screen. Data for the cln2 rad14 strain (AID 165);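 also: 0% = growth equal to vehicle treated cultures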; conditions: S. cerevisiae cln2 rad14 strain, stronger effect = higher value
Method in brief: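 Yeast strain cln2 rad14, bearing defects in cell cycle control and DNA repair, serves as the test system; values reflect growth inhibition compared with vehicle.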

[5] = NCI Yeast Anticancer Drug Screen. Data for the bub3 strain (AID 167); conditions: S. cerevisiae bub3 mutant strain, stronger effect = higher value
Method in brief: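 Compounds were applied to a genetically altered yeast strain carrying a cell-cycle control defect. Growth inhibition was scored against vehicle-treated controls.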

[6] = NCI Yeast Anticancer Drug Screen. Data for the mlh1 rad18 strain (AID 175); conditions: S. cerevisiae mlh1 rad18 strain growth inhibition, stronger effect = higher value
Method in brief: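 Steps: expose repair-defective yeast to compound; measure growth; express inhibition against vehicle-treated controls.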

[7] = at 5.0 µM (retest, dose inferred, filed as 0.5)
[8] = at 50.0 µM (retest, dose inferred, filed as 5.0)

Measured: growth inhibition

Oc1ccc(CC2CCC(O)CC2)cc1 (stereo not given)
inactive: [1]; [7] -169% | [1]; [8] -33% | [1]; at 50.0 µM 50.5% | [2]; [7] -61% | [2]; [8] -33% | [2]; at 50.0 µM 28.6% | [3]; [7] -66% | [3]; [8] -54% | [3]; at 50.0 µM 22.6% | [4]; [7] -59% | [4]; [8] -43% | [4]; at 50.0 µM 45% | [5]; [7] -76% | [5]; [8] -24% | [5]; at 50.0 µM 46.6% | [6]; [7] -121% | [6]; [8] -78% | [6]; at 50.0 µM 24.2%

CC(C)=C1C=C2CCC3C(C)(C(=O)O)CCCC3(C)C2CC1 (stereo not given) (tested in a mixture with another compound)
inactive: [1]; [7] -4% | [2]; [7] -5% | [2]; [8] 61% | [2]; at 50.0 µM 40.1% | [3]; [7] -5% | [3]; [8] 48% | [3]; at 50.0 µM 59.4% | [4]; [7] -5% | [4]; [8] 47% | [4]; at 50.0 µM 20.3% | [5]; [7] -7% | [5]; at 50.0 µM 38.8% | [6]; [7] -1% | [6]; at 50.0 µM 60.8%
active: [1]; [8] 90% | [1]; at 50.0 µM 72.5% | [5]; [8] 98% | [6]; [8] 76%

CC1(C)c2ccccc2Cc2cc3ccccc3nc21
active: [1]; [8] 98% | [1]; at 50.0 µM 97.8% | [2]; [8] 99% | [2]; at 50.0 µM 93% | [3]; [8] 97% | [3]; at 50.0 µM 90.2% | [4]; [8] 95% | [5]; [8] 98% | [5]; at 50.0 µM 94% | [6]; [8] 98% | [6]; at 50.0 µM 83.2%
inactive: [1]; [7] 0% | [2]; [7] -4% | [3]; [7] -5% | [4]; [7] 1% | [4]; at 50.0 µM 25.2% | [5]; [7] -3% | [6]; [7] -1%

CCOc1ccnc2c(C)c3c([nH]c4ccccc43)c(C)c12
active: [1]; [8] 99% | [1]; at 50.0 µM 99.2% | [2]; [8] 99% | [2]; at 50.0 µM 99.5% | [3]; at 50.0 µM 99.2% | [4]; [8] 97% | [4]; at 50.0 µM 99% | [5]; [8] 99% | [5]; at 50.0 µM 99.3% | [6]; [8] 99% | [6]; at 50.0 µM 99.3%
inactive: [1]; [7] 50% | [2]; [7] 23% | [3]; [7] 29% | [3]; [8] 52% | [4]; [7] 14% | [5]; [7] 11% | [6]; [7] 16%

Cc1cc(C)nc(NS(=O)(=O)c2ccc(Nc3nc(-c4cccc([N+](=O)[O-])c4)cs3)cc2)n1
inactive: [1]; [7] 14% | [1]; at 50.0 µM 23.1% | [2]; [7] -1% | [2]; at 50.0 µM 30.5% | [3]; [7] 7% | [3]; at 50.0 µM 47.6% | [4]; [7] -26% | [4]; at 50.0 µM 51.9% | [5]; [7] 34% | [6]; [7] 5% | [6]; at 50.0 µM 53%
active: [1]; [8] 99% | [2]; [8] 99% | [3]; [8] 99% | [4]; [8] 98% | [5]; [8] 99% | [5]; at 50.0 µM 75.2% | [6]; [8] 99%

CN=C1NS(=O)(=O)c2ccccc21
inactive: [1]; [7] 2% | [1]; [8] 0% | [1]; at 50.0 µM 15.8% | [2]; [7] 8% | [2]; [8] 1% | [2]; at 50.0 µM -6.15% | [3]; [7] 4% | [3]; [8] -1% | [3]; at 50.0 µM 3.4% | [4]; [7] 0% | [4]; [8] 2% | [4]; at 50.0 µM 19.1% | [5]; [7] 11% | [5]; [8] 39% | [5]; at 50.0 µM -0.85% | [6]; [7] 0% | [6]; [8] 8% | [6]; at 50.0 µM -2.4%

CCC(C(=O)CCN(C)C)(c1ccccc1)c1ccccc1
active: [1]; [8] 99% | [1]; at 50.0 µM 99.5% | [2]; [8] 99% | [2]; at 50.0 µM 99.6% | [3]; [7] 80% | [3]; [8] 99% | [3]; at 50.0 µM 99.3% | [4]; [8] 99% | [4]; at 50.0 µM 99.3% | [5]; [8] 99% | [5]; at 50.0 µM 99.8% | [6]; [7] 80% | [6]; [8] 99% | [6]; at 50.0 µM 99.5%
inactive: [1]; [7] 67% | [2]; [7] 49% | [4]; [7] 19% | [5]; [7] 59%

CCCCCCOC(=O)COc1ccccc1
inactive: [1]; [7] 4% | [1]; [8] 2% | [1]; at 50.0 µM 23.6% | [2]; [7] 0% | [2]; [8] -1% | [2]; at 50.0 µM -0.8% | [3]; [7] -1% | [3]; [8] 3% | [3]; at 50.0 µM 20.6% | [4]; [7] 5% | [4]; [8] 1% | [4]; at 50.0 µM 40.8% | [5]; [7] 24% | [5]; [8] 45% | [5]; at 50.0 µM 15.8% | [6]; [7] -1% | [6]; [8] 0% | [6]; at 50.0 µM 33.7%

Cn1cnc2[nH]c(Cl)nc(=S)c21
active: [4]; at 50.0 µM 81.1%
inactive: [1]; [7] -1% | [1]; [8] 2% | [1]; at 50.0 µM 1.05% | [2]; [7] 3% | [2]; [8] 0% | [2]; at 50.0 µM -8.25% | [3]; [7] -1% | [3]; [8] 0% | [3]; at 50.0 µM -0.65% | [4]; [7] -6% | [4]; [8] 0% | [5]; [7] -1% | [5]; [8] -4% | [5]; at 50.0 µM 11.9% | [6]; [7] -2% | [6]; [8] 0% | [6]; at 50.0 µM 15.6%

CC(C)CCN(CCC(C)C)C(=S)Nc1ccccc1
active: [1]; [8] 87% | [1]; at 50.0 µM 92.7% | [2]; [8] 93% | [2]; at 50.0 µM 89.2% | [3]; [8] 89% | [3]; at 50.0 µM 86.8% | [4]; [8] 89% | [4]; at 50.0 µM 90.8% | [5]; [8] 94% | [5]; at 50.0 µM 92% | [6]; [8] 94% | [6]; at 50.0 µM 92.5%
inactive: [1]; [7] -13% | [2]; [7] 6% | [3]; [7] -20% | [4]; [7] -22% | [5]; [7] -7% | [6]; [7] -7%
